Compound activity from PubChem BioAssay.
Most compounds without a hit are left out; they make up all but 0.49% or so of the library.
EPAC1 antagonist – blocks human EPAC1 exchange factor; Potency, µM (top dose mostly 115 µM), for inactives: top-dose activity change, negative = inhibition, hits mostly inhibitors; O95398; EPAC1 GEF assay, Rap1b-BODIPY-GDP exchange fluorescence; 0.14% of 360,000 active;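 note: plate controls were vehicle for no effect and positive control for full effect; nearly all actives have a fitted effect of over 50% in size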
EPAC2 antag – EPAC2 (human) antagonism | Q8WZA2 | EPAC2 GEF exchange of Rap1B-BODIPY-GDP, fluorescence | Potency, µM (highest dose often 114 µM), for the others: top-dose activity, negative = inhibition, most hits filed as inhibitors | 0.18% of 360,000 active; note: % is set by controls: 0 for no effect and ±100 for the full control effect; nearly all actives have a fitted effect of over 45% in size
EPAC2 ag – EPAC2 (human) agonism; Potency, µM (highest dose often 154 µM), for inactives: at the top dose activation, most hits filed as activators; AID 720711; 0.079% of 360,000 active; EPAC2 activation, biochemical qHTS; response scale: 100% = 6.5 mM cAMP response; Q8WZA2; note: nearly all actives have a fitted effect of over 50% in size
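Nucleotide exchange monitored as fluorescence drop when BODIPY-GDP leaves Rap1B. Reaction: 100 nM EPAC2, 250 nM RAP1B-BODIPY-GDP, 50 uM GDP, room temperature, kinetic read over 30 min. Activity expressed relative to 6.5 mM cAMP.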
USP1 inh – USP1/UAF1 (human) deubiquitinase inhibition; O94782; recombinant USP1/UAF1, Ub-Rhodamine cleavage fluorescence; Potency, µM (titrated, usually from 57.1 µM), without a hit: top-dose activity change, negative = inhibition, hits mostly inhibitors; 0.23% of 390,000 active; AID 743255; note: % is set by controls: 0 for no effect and ±100 for the full control effect; nearly all actives have a fitted effect of over 60% in size
Target sequence (O94782 whole entry, looked up): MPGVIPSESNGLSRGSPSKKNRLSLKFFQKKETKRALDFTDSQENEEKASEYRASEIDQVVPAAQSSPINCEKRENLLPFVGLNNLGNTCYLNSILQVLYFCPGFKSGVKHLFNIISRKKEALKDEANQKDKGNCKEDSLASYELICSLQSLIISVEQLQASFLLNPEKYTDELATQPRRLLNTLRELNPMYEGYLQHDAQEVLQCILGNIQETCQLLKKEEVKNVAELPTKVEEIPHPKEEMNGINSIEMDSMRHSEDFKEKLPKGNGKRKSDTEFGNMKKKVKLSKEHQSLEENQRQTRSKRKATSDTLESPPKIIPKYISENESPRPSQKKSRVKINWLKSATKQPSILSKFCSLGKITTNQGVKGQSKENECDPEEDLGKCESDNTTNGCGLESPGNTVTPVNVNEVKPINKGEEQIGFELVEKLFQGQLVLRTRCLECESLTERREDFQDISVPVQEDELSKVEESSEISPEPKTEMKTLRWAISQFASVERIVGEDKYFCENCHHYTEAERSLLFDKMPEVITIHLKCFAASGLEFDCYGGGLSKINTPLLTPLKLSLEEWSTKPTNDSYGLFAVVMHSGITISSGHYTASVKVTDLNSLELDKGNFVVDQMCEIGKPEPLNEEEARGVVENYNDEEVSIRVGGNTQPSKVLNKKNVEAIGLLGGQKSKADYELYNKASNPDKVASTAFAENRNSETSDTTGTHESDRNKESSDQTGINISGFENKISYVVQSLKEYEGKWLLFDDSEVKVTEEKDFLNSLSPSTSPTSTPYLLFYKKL
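USP1/UAF1 complex (1 nM) preincubated 15 min at room temperature with compound, then Ub-Rho substrate (150 nM final) added. Kinetic fluorescence at 480/540 nm over 6 reads at 60 s intervals; 50 mM HEPES pH 7.8, 0.5 mM EDTA, 0.1 mg/ml BSA, 1 mM TCEP, 0.01% Tween-20.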
EPAC1 agonist – agonists of human EPAC1 | O95398 | Potency, µM (series often up to 154 µM), inactives show at the highest dose activation, most hits filed as activators | 0.073% of 360,000 active | AID 720707 | EPAC1 agonist qHTS, biochemical assay; response scale: 100% = response to 6.5 mM cAMP; note: nearly all actives have a fitted effect of over 60% in size
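Nucleotide exchange by EPAC1 (100 nM) on Rap1B–BODIPY-GDP (250 nM) in the presence of 50 uM GDP is tracked fluorescently at 480/540 nm over 30 min. Signals are normalized to a 6.5 mM cAMP control.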
* = called active by the depositor; ? = inconclusive; · = no result shown. Calls come from the whole dose curve; as a rule, active = well fitted curve in the direction sought with a large enough effect; inconclusive = small, poorly fitted or top-dose-only effect, or another doubt; inactive = no such curve, though single readings can be large; an effect the other way counts as inactive or inconclusive. Potency is the fitted concentration of half-maximal effect.

SMILES	EPAC1 antagonist	EPAC2 antag	EPAC2 ag	USP1 inh	EPAC1 agonist
CCc1noc(C)c1C(=O)N1CCCSC1=Nc1ccccc1Cl	-13%	50µM*	16%	-10%	5%
Cc1ccc(NC(=O)CSc2nc3ncccc3[nH]2)cc1F	·	·	·	-5%	·
O=C(CSc1nc2ccsc2c(=O)n1CC1CCC(C(=O)O)CC1)c1ccc(Cl)cc1 (stereo not drawn)	56µM*	-14%	19%	-5%	?
CCCn1c(=N)c(C#N)cc2c(=O)n3ccccc3nc21	15%	12%	5%	?	13%
O=C1NC(=O)C2(N1)C(=O)c1cccc3cccc2c13 (stereo not drawn)	40%	59%	?	35µM*	112µM*
Fc1ccc(C2=CC(c3ccc(Br)o3)n3ncnc3N2)cc1 (stereo not drawn)	94%	52%	12%	-27%	100µM*
COc1ccc(/C=C2/SC(c3ccc(C)cc3)=NC2=O)cc1OC	4%	11%	9%	?	24%
CCCSc1ncc(Cl)c(C(=O)NCc2ccc(C)cc2)n1	·	·	·	5%	·
COc1cccc(-c2ccc(C#N)c(OC(=O)c3ccc(Cl)cc3)n2)c1	11%	10%	6.3µM*	0%	4%
CC(NC(=O)C1CCN(C(=O)c2ccc(-n3ccc4ccccc43)s2)CC1)c1ccccc1 (stereo not drawn)	·	·	·	-7%	·
CCOC(=O)C1CCN(C(=O)CN2c3ccc(CC)cc3-c3ccccc3S2(=O)=O)CC1	·	·	·	2%	·
COc1cc(OC)c(NC(=O)Cn2c(SCc3ccccc3F)nc3cccnc32)cc1Cl	·	·	·	4%	·
CCCCOc1ccc(S(=O)(=O)Nc2ccc(-c3ccc(N4CCC(C)CC4)nn3)cc2)cc1	·	·	·	-3%	·
CC1CCc2c(sc3nnn(CC(=O)Nc4c(C(C)C)cccc4C(C)C)c(=O)c23)C1 (stereo not drawn)	·	·	·	-2%	·
Cc1ccc(NC2=C/C(=N\S(=O)(=O)c3cccs3)c3ccccc3C2=O)c(C)c1	-18%	-9%	13%	2µM*	7%
Cc1ccc(Cn2c(C(=O)Nc3cccc(Cl)c3)cc3sccc32)cc1	·	·	·	-30%	·
O=C(NCc1ccc(OC(F)(F)F)cc1)c1cccc2c1C(=O)c1ccc(N3CCC(Cc4ccccc4)CC3)cc1S2(=O)=O	-3%	32%	-12%	390%	17%
COc1ccc(CCNC(=O)c2ccc3c(c2)sc2nc(-c4ccccc4)cn23)cc1OC	·	·	·	3%	·
Cc1nn(-c2ccccc2)c(N2CCCC2)c1/C=C1\N=C(c2ccc(F)cc2)OC1=O	-1%	28%	?	-20%	2%
COc1ccccc1N(C(C)=O)C1=C(Cl)C(=O)c2ccccc2C1=O	-23%	18%	26%	18µM*	5%
COc1cccc2cc(C(C)N(CCCN3CCOCC3)C(=S)Nc3cccc(C)c3)oc12 (stereo not drawn)	56µM*	-8%	21%	-8%	9%
Cc1ccc(S(=O)(=O)N2[C@@H](c3ccc(C(C)(C)C)cc3)C(C(=O)O)=CC[C@H]2c2cccs2)cc1	-16%	32µM*	-9%	-12%	-4%
CCOc1ccc2nc(NC(=O)CSc3nc(-c4ccccc4)c(C#N)c(=O)[nH]3)sc2c1	?	?	10%	?	-7%
CCc1nc2c(OCc3ccc(C(F)(F)F)cc3)cccn2c1N(C)C(=O)c1ccc(OC)cc1	-20%	18µM*	1%	·	-4%
Cc1ccc2cccc(Oc3ncnc4scc(-c5ccc(Cl)cc5)c34)c2n1	-1%	-2%	1%	14µM*	23%
SMILES	EPAC1 antagonist	EPAC2 antag	EPAC2 ag	USP1 inh	EPAC1 agonist
CC[n+]1ccc(/C=C/c2c[nH]c3ccccc23)cc1	52%	45%	100µM*	28µM*	?
Cc1cccc(NC(=O)CSCC(=O)N(C)CCOc2ccc(Cl)cc2)c1	-12%	-7%	9%	-13%	50µM*
Cc1ccc(Cl)cc1N1CCN(C(=O)c2cn(C)c3ccc(S(=O)(=O)N4CCCC4)cc3c2=O)CC1	·	·	·	-15%	·
CC1=CC(=O)Nc2ccccc2S1	4%	-5%	13%	22µM*	8%
CC(C)CCNc1c(-c2cccs2)nc2ccccn12	-14%	45µM*	-1%	-15%	3%
Nc1nc(NCCO)nc(N2CCCCCC2)c1[N+](=O)[O-]	-4%	16%	9%	-12%	-4%
CC(=Nc1ccc(C)cc1C)c1sc2ccccc2c1O	28%	5%	?	35µM*	29%
CCc1ccc2c(c1)NC(=O)C2(C)Cc1ccccc1 (stereo not drawn)	-4%	-23%	-4%	·	-9%
CC(C)(C)NC(=O)NC(=O)CN1CCN(S(=O)(=O)c2ccc3c(c2)CCCC3)CC1	-9%	-12%	-2%	-20%	56µM*
O=C(/C=C/c1ccco1)NCC1OCCc2ccccc21 (stereo not drawn)	56µM*	8%	-6%	-5%	-1%
CCc1ccc(NC(=O)C(CC)n2c(=O)c(-c3ccccc3NC(C)=O)nc3ccccc32)cc1 (stereo not drawn)	·	·	·	-10%	·
CC(C)N1CCc2c(sc(NC(=O)c3ccc(S(=O)(=O)N4CCOCC4)cc3)c2C#N)C1	-9%	20%	100µM*	?	-4%
O=C(CSc1nc2nc(-c3cccs3)cc(C(F)(F)F)c2c(=O)[nH]1)Nc1ccc(F)c(F)c1	79µM*	-22%	-8%	-21%	-10%
CCN(CC1COc2ccccc2O1)C(=O)CN1C(=O)NC(C)(c2ccc(C)cc2)C1=O (stereo not drawn)	-16%	9%	3%	-24%	56µM*
CCCCC(CC)C(=O)Nc1ccc(C#N)cc1 (stereo not drawn)	-18%	-3%	5%	2%	4%
Oc1ccc(/C=N/N=C/c2ccc(O)c(O)c2)cc1O	?	8%	3%	-17%	9%
CC(C)N1CCc2c(sc(NC(=O)c3ccc(S(=O)(=O)N4CCc5ccccc54)cc3)c2C(N)=O)C1	?	45µM*	-27%	2%	-12%
O=C(NCC(c1cccnc1)N1CCc2ccccc2C1)c1ccc(F)c(F)c1 (stereo not drawn)	·	·	·	-9%	·
C1=C(c2ccc(-c3ccccc3)cc2)Nc2ncnn2C1c1ccco1 (stereo not drawn)	11%	116%	100µM*	14µM*	89µM*
COc1cc(/C=C2\SC(c3ccc(C)cc3)=NC2=O)cc(OC)c1O	-16%	-2%	-1%	?	12%
COc1ccc(/C=C2\Oc3cc(OC(=O)N4CCOCC4)ccc3C2=O)cc1	2%	1%	13%	-22%	1%
O=C(c1ccncc1)N1N=C2CCCCCC2C1(O)C(F)(F)F (stereo not drawn)	13%	-5%	9%	-9%	11%
O=C1C2C3C=CC(C3)C2C(=O)N1Cc1ccccc1 (stereo not drawn)	2%	9%	-7%	-14%	-1%
CSC1=NSC2=NC(=O)/C(=C\c3cccs3)C(=N)N12	4%	-4%	-4%	-8%	-2%
CC1=NN(c2ccccc2)C(=O)/C1=C\c1ccc(Oc2ccc([N+](=O)[O-])cc2[N+](=O)[O-])cc1	79µM*	2%	3%	?	11%
Nc1ncc(-c2ccc(-c3ccccc3)cc2F)cc1-c1ccccc1F	-20%	-3%	9%	·	2%
CCCCn1c(NC(=O)c2ccco2)c(S(=O)(=O)c2ccc(C)cc2)c2nc3ccccc3nc21	-13%	-16%	10%	?	-3%
